Experiment [1] has as its target Aldehyde dehydrogenase, mitochondrial (Homo sapiens) (UniProt P05091). The experiment in a line: qHTS for Inhibitors of the Aldehyde Dehydrogenase Family (ALDH2) Primary screen (AID 2061308). Further: nearly all actives have a fitted effect of over 55% in size. Further: potency means the concentration at half of the fitted maximal effect.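 On activity change, negative = inhibition: plate controls were vehicle for no effect and reference inhibitor for full effect.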 A general note: Quantitative high-throughput screening tests each substance at several concentrations.
Experiment [2] concerns the target Retinaldehyde dehydrogenase 3 (Homo sapiens) (UniProt P47895). The experiment in a line: qHTS for Inhibitors of the Aldehyde Dehydrogenase Family (ALDH1A3) Validation screen (AID 2061312). Further: nearly all actives have a fitted effect of over 45% in size. Further: potency means the concentration at half of the fitted maximal effect. On activity change, negative = inhibition: on the % scale 0 is the no-effect control and ±100 the full control effect.
For experiment [3] the target is unchanged. The experiment is described as follows: qHTS for Inhibitors of the Aldehyde Dehydrogenase Family (ALDH1A3) Primary screen (AID 2061315).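 Further: plate controls were DMSO vehicle for no effect and reference inhibitor for full effect.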
A short description of experiment [4]: BET inhibitor-based combinations targeting novel dependencies in MECOM-rearranged (r) AML: SET-2 cell line (AID 2202231). Further: nearly all actives have a fitted effect of over 35% in size. Further: potency means the concentration at half of the fitted maximal effect.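 On viability: plate controls were DMSO treated cells for no effect and wells without cells for full effect.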 As to conditions: SET-2 AML cells viability, CellTiter-Glo luminescence, 48 h; viability: stronger effect = lower value, concentration not given here. Summed up:
(§1)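 AML cell lines seeded at 500 cells/well, treated with 11-point dose curves for 48 h. Viability by CellTiter-Glo luminescence, normalised to DMSO and empty wells; activity expressed as AUC and per-cell-line Z-transformed AUC.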
For orientation: Cellular ATP, detected with luciferase, serves as a proxy for viable cell number.

Experiment [5] is described as follows: BET inhibitor-based combinations targeting novel dependencies in MECOM-rearranged (r) AML: OCI-AML3 cell line (AID 2202232). Further: nearly all actives have a fitted effect of over 35% in size. Further: potency means the concentration at half of the fitted maximal effect.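 On viability (% of control): series mostly up to about 46 µM; plate controls were DMSO vehicle wells for no effect and wells without cells for full effect.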 Particulars: Potency: OCI-AML3 viability. The method, boiled down:
as §1

Experiment [6] is described as follows: BET inhibitor-based combinations targeting novel dependencies in MECOM-rearranged (r) AML: MV-4-11 cell line (AID 2202233). Further: nearly all actives have a fitted effect of over 45% in size. Further: potency means the concentration at half of the fitted maximal effect. The method, boiled down:
(§2)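 Cells at 500/well were exposed for 48 hr to MIPE v5.0 drugs as 11-point dose curves. Viability was read by CellTiter-Glo luminescence and normalized to DMSO and empty-well controls. Activity was expressed as AUC and per-cell-line Z-AUC.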

Experiment [7] can be described thus: BET inhibitor-based combinations targeting novel dependencies in MECOM-rearranged (r) AML: HNT-34 cell line (AID 2202234). Further: nearly all actives have a fitted effect of over 35% in size. Further: potency means the concentration at half of the fitted maximal effect.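 On viability (% of control): plate controls were vehicle wells for no effect and cell-free wells for full effect.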 Summed up: as §2
A short description of experiment [8]: BET inhibitor-based combinations targeting novel dependencies in MECOM-rearranged (r) AML: UCSD-AML1 cell line (AID 2202235). Further: nearly all actives have a fitted effect of over 40% in size. Further: potency means the concentration at half of the fitted maximal effect.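 On viability (% of control): series mostly up to about 46 µM; plate controls were DMSO vehicle wells for no effect and blank wells for full effect.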 Summed up:
as §2

Experiment [9] can be described thus: BET inhibitor-based combinations targeting novel dependencies in MECOM-rearranged (r) AML: AML-191 cell line (AID 2202236; further: nearly all actives have a fitted effect of over 35% in size; further: potency means the concentration at half of the fitted maximal effect;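 on viability (% of control): plate controls were vehicle wells for no effect and wells without cells for full effect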). Summed up: as §1
Experiment [10] is described as follows: BET inhibitor-based combinations targeting novel dependencies in MECOM-rearranged (r) AML: AML-194 cell line (AID 2202237; further: nearly all actives have a fitted effect of over 40% in size; further: potency means the concentration at half of the fitted maximal effect;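 on viability (% of control): plate controls were vehicle wells for no effect and wells without cells for full effect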). Summed up:
as §1

For experiment [11], the target named is Retinal dehydrogenase 2 (Homo sapiens) (UniProt O94788). The experiment is described as follows: qHTS for Inhibitors of the Aldehyde Dehydrogenase Family (ALDH1A2) Confirmation screens (AID 2061314). Further: potency means the concentration at half of the fitted maximal effect; nearly all actives have a fitted effect of over 65% in size.

Inconclusive results are not listed. Values without a mark were called inactive. Active and inactive are the calls of the source. The call rests on the fitted dose curve; in most records, active means well fitted curve in the direction sought with a large enough effect; inconclusive means small, poorly fitted or top-dose-only effect, or another doubt; inactive means no such curve, though single readings can be large; an effect the other way counts as inactive or inconclusive.

`CC(C)c1cc(C(=O)N2Cc3ccc(CN4CCN(C)CC4)cc3C2)c(O)cc1O`: the Potency result in experiment [1], in [2] and in [3] was “inactive” each time. The Potency was 0.263 µM (active) in experiment [4]; 0.296 µM (active) in experiment [5]; 0.0742 µM (active) in experiment [6]; 0.209 µM (active) in [7]; 0.263 µM (active) in [8].
With `O=C(CC(c1ccccc1)c1ccccc1)N1CCN(C(c2ccccc2)c2ccccc2)CC1`, the Potency result in experiment [1], in [2] and in experiment [3] was “inactive” throughout.
Consider `CC1CCN(c2cc(NC(=O)c3ccccc3)ncn2)CC1`, for which the Potency entry in experiment [1], in experiment [2] and in experiment [3] was “inactive” throughout.
On to `O=C(O)C1(c2ccc(-c3ccc(Cl)c(Cl)c3)c(F)c2)CC1`, for which the Potency result in [1] was “inactive”. The Potency in experiment [2] was 44.7 µM (active).
In the case of `CCC(COC)n1nnc2c(Nc3ccc(OC)cc3C)nc(C)cc21` (stereo not drawn), the Potency entry in experiment [1], in experiment [2] and in experiment [3] was “inactive” in each case.
Turning to `C[C@@H]([C@@H](O)c1ccc(O)cc1)N1CCC(O)(c2ccccc2)CC1`, the Potency result in [1], in experiment [2] and in experiment [3] was “inactive” throughout.
In the case of `CN(C)C(=O)NC1CCC(CCN2CCN(c3cccc(Cl)c3Cl)CC2)CC1` (stereo not drawn), the activity change, negative = inhibition was 8.14% [at 11.2 µM] in experiment [1], 7.05% [at 20.1 µM] in experiment [2] and -11.6% [at 11.2 µM] in experiment [3].
For the compound `COCCOc1nc(-c2ccc(Cl)c(Cl)c2)n(-c2ccc(NC(=O)CCl)cc2)n1`, the Potency result in experiment [1] and in experiment [2] was “inactive” in each case. In addition, the Potency in [4] is 1.86 µM (active); in [5] it was 2.09 µM (active); in experiment [6], 5.25 µM (active); in [7], 0.662 µM (active); in experiment [8], 1.32 µM (active); in experiment [9] it was 1.05 µM (active). Moreover, in [10], the Potency is 0.934 µM (active).
Regarding `c1ccc(Cc2ncc3c(n2)CCNCC3)cc1`, the Potency entry in experiment [1] and in [3] was “inactive” throughout.
The term viability denotes a read-out of living cells in per cent, often relative to untreated cells. Take `CC(C)OC(=O)C1=CN(C(=O)c2ccc(F)c(F)c2)CC(C)(C)c2c1[nH]c1ccccc21`: the Potency entry in experiment [1], in experiment [2], in [3], in [5], in experiment [7] and in [8] was “inactive” in each case. For the same compound, the Potency entry in experiment [9] and in [10] was “inactive” each time. Also, the viability in experiment [4] is 109%.
In the case of `CCN(CCO)CCCC(C)Nc1ccnc2cc(Cl)ccc12` (stereo not drawn), the activity change, negative = inhibition is 2.52% [at 5.59 µM] in experiment [1], 6.92% [at 9.14 µM] in experiment [2] and 5.26% [at 5.59 µM] in experiment [3]. Moreover, the viability in experiment [4] is 104%. In addition, the viability (% of control) in experiment [5] is 48.6% [at 5.12 µM]; in experiment [9], 74.5% [at 5.12 µM]; in [10] it was 88% [at 5.12 µM].
Take `CC1OC(O[C@@H]2[C@@H](O)[C@H](OC(=O)[C@]34CCC(C)(C)C[C@H]3C3=CCC5[C@@]6(C)CC[C@H](O[C@@H]7O[C@H](C(=O)O)[C@@H](O)[C@H](O[C@@H]8OC[C@@H](O)[C@H](O)[C@H]8O)[C@H]7O[C@@H]7O[C@H](CO)[C@H](O)[C@H](O)[C@H]7O)[C@@](C)(C=O)C6CC[C@@]5(C)[C@]3(C)C[C@H]4O)O[C@H](C)[C@@H]2OC2OC(C)C(OC3OCC(O)C(O)C3O)C(O)C2O)C(O)C(O)C1O` (stereo partly drawn): the results for the activity change, negative = inhibition in experiment [1] and in [3] were 9.81% [at 11.2 µM] and 5.21% [at 11.2 µM], respectively.
On to `COc1cc(O)c2c(c1)C1(OC2=O)C(C)=CC(=O)C1O` (stereo not drawn), for which the Potency result in experiment [1] and in [3] was “inactive” each time.
On to `COCC1OC(OC(C)(C)C2CCC3(C)C=C(C4CCC5C4(C)CC(O)C4OC(C(C)(C)OC6OC(CO)C(O)C(O)C6NC(C)=O)CCC45C)CCC3O2)C(NC(C)=O)C(O)C1O` (stereo not drawn), for which the Potency entry in experiment [1] and in [3] was “inactive” throughout.
Turning to `C=C(C)C1CC2(CO)C(=CC1=O)CCC(O)C2C` (stereo not drawn), the Potency result in [1] and in experiment [3] was “inactive” each time.
Regarding `Cn1cc(S(C)=O)c(=O)c2ccc(F)cc21` (stereo not drawn), the Potency result in experiment [1] and in [3] was “inactive” throughout.
With `COc1cc(O[C@@H]2O[C@H](CO)[C@@H](O)[C@H](O)[C@H]2O)c(CCC(=O)OC[C@H]2O[C@@H](Oc3cc(OC)c(C4OC(=O)C(C)(O)C4O)cc3CCC(=O)O)[C@H](O)[C@@H](O)[C@@H]2O)cc1C1OC(=O)C(C)(O)C1O` (stereo partly drawn), the Potency result in [1] and in experiment [3] was “inactive” each time.
With `CC1CCC2C(C)(C)CC(C)(CO)C2(O)C1C(=O)O` (stereo not drawn), the Potency result in experiment [1] and in experiment [3] was “inactive” throughout.
As to `Cc1nc(C#Cc2ccnc(Cl)c2)c(C)n1-c1ccc(OC(F)(F)F)cc1`, the Potency entry in experiment [1] and in experiment [3] was “inactive” in each case.
For `CC(=O)O[C@H]1C[C@H](OC(C)=O)[C@]2(C)[C@H](CC[C@@]34O[C@@H]3C3=C(C)C(=O)O[C@@H]3C[C@H]42)C1(C)C`, the Potency entry in experiment [1] and in experiment [3] was “inactive” in each case.
For `C[C@H](NC(=O)CCc1nc2ccccc2c(=O)[nH]1)c1ccccc1`, the Potency result in [1] and in experiment [3] was “inactive” in each case.
As for `CCOC(=O)c1cnn(-c2ccccc2)c1NC(=O)c1cc2nc(-c3ccco3)cc(C(F)(F)Cl)n2n1`, the Potency entry in experiment [1] and in experiment [3] was “inactive” throughout.
`O=C(O)C[C@H]1CCC(=O)[C@@H]1C/C=C\CCOC1OC(CO)C(O)C(O)C1O` (stereo partly drawn): the Potency entry in experiment [1] and in experiment [3] was “inactive” in each case.
For the compound `O=C(c1ccccc1)c1c(O)cc(O)cc1O[C@@H]1O[C@H](CO)[C@@H](O)[C@H](O)[C@H]1O`, the Potency result in experiment [1] and in experiment [3] was “inactive” in each case.
For `C/C=C(\C)C(=O)OC1C(C)C2(O)C3C=C(C)C(=O)C3CC(CO)=CC2C2C(C)(C)C12OC(C)=O` (stereo not drawn), the Potency result in experiment [1] and in experiment [3] was “inactive” in each case.
Consider `O=C(c1ccc2nccnc2c1)N1CCCCC1`, for which the Potency entry in experiment [1] and in experiment [3] was “inactive” each time.
For the compound `Cc1ccccc1C(=O)N1CC/C(=N\OS(=O)(=O)O)c2ccc(Cl)cc21`, the Potency result in experiment [1] and in [3] was “inactive” each time.
Take `C=CC1(C)C=C2C(=O)OC(=O)C3=C(CCCC3(C)C)C2(O)CC1` (stereo not drawn): the Potency entry in [1] and in experiment [3] was “inactive” in each case.
Take `N#Cc1c(O)c2c(-c3ccc(-c4ccccc4O)cc3)csc2[nH]c1=O`: the Potency was 17.8 µM (active) in experiment [1] and 12.7 µM (active) in experiment [11]. Also, the Potency entry in experiment [3], in experiment [5], in [6], in experiment [7], in [8] and in experiment [9] was “inactive” each time. Besides, in experiment [10], the Potency entry was “inactive”. Also, the viability in experiment [4] was 120%.
For the compound `COc1ccc(/C=C/C(=O)O[C@@H]2[C@@H](O)[C@H](C)O[C@@H](OC3C4C=COC(O[C@@H]5O[C@H](CO)[C@@H](O)[C@H](O)[C@H]5O)C4C4(CO)OC34)[C@@H]2O)cc1OC` (stereo partly drawn), the Potency entry in experiment [1] and in [3] was “inactive” throughout.

The values above are taken from PubChem BioAssay (NCATS).
